According to ChEMBL document CHEMBL2218924, “A broad activity screen in support of a chemogenomic map for kinase signalling research and drug discovery” (Biochem J, 2013):

Assays:
[1] = biological target: Tyrosine-protein kinase SYK (Homo sapiens) (UniProt P43405); details: at 10 µM
[2] = biological target: T1, Mitogen-activated protein kinase kinase kinase 7 (Homo sapiens) (UniProt O43318); details: at 1 µM
T1 sequence (whole entry): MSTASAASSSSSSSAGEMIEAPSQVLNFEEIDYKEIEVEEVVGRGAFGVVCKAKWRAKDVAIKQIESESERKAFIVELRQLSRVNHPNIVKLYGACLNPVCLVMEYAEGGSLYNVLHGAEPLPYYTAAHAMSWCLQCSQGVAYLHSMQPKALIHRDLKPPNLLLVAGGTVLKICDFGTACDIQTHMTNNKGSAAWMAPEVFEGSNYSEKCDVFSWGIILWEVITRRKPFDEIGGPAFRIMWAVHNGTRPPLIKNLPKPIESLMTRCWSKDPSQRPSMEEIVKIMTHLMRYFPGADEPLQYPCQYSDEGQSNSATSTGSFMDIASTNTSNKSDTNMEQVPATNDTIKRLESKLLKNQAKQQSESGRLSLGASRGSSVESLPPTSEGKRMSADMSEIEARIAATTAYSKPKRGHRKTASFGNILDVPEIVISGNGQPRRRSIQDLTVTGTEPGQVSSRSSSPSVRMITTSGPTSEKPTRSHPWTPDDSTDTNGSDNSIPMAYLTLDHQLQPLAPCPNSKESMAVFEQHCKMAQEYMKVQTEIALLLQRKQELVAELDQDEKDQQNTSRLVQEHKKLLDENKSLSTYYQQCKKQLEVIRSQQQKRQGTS

[3] = biological target: T1, Mitogen-activated protein kinase kinase kinase 7 (Homo sapiens); details: at 10 µM
[4] = biological target: T2, Serine/threonine-protein kinase TAO1 (Homo sapiens) (UniProt Q7L7X3); details: at 10 µM
T2 sequence (whole entry): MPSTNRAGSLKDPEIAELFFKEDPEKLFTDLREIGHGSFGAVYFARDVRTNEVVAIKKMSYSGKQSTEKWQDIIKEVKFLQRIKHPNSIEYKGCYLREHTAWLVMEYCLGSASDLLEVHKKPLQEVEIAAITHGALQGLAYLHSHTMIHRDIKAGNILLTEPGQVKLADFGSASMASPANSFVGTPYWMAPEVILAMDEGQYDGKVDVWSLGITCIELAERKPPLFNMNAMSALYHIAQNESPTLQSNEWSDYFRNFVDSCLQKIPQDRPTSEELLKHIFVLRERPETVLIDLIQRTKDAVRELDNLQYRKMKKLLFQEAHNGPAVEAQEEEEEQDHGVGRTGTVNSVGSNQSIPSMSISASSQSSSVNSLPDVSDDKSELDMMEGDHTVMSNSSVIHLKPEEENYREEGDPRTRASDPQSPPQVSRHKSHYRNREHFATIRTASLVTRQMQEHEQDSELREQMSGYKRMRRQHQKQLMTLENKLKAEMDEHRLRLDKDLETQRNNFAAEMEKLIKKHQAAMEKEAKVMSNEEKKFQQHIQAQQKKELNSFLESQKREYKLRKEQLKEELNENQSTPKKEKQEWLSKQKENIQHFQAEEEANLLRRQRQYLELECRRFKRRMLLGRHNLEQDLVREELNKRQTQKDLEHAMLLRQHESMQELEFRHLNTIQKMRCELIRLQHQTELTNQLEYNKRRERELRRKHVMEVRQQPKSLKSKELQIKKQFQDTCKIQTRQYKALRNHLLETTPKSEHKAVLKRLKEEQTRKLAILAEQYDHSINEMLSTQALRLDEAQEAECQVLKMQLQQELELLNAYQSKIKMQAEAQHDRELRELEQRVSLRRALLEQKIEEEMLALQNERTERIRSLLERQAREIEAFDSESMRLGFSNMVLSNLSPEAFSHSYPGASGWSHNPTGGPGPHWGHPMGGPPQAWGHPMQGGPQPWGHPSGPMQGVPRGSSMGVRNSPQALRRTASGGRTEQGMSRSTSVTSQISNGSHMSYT

[5] = biological target: T3, Serine/threonine-protein kinase TAO2 (Homo sapiens) (UniProt Q9UL54); details: at 1 µM
T3 sequence (whole entry): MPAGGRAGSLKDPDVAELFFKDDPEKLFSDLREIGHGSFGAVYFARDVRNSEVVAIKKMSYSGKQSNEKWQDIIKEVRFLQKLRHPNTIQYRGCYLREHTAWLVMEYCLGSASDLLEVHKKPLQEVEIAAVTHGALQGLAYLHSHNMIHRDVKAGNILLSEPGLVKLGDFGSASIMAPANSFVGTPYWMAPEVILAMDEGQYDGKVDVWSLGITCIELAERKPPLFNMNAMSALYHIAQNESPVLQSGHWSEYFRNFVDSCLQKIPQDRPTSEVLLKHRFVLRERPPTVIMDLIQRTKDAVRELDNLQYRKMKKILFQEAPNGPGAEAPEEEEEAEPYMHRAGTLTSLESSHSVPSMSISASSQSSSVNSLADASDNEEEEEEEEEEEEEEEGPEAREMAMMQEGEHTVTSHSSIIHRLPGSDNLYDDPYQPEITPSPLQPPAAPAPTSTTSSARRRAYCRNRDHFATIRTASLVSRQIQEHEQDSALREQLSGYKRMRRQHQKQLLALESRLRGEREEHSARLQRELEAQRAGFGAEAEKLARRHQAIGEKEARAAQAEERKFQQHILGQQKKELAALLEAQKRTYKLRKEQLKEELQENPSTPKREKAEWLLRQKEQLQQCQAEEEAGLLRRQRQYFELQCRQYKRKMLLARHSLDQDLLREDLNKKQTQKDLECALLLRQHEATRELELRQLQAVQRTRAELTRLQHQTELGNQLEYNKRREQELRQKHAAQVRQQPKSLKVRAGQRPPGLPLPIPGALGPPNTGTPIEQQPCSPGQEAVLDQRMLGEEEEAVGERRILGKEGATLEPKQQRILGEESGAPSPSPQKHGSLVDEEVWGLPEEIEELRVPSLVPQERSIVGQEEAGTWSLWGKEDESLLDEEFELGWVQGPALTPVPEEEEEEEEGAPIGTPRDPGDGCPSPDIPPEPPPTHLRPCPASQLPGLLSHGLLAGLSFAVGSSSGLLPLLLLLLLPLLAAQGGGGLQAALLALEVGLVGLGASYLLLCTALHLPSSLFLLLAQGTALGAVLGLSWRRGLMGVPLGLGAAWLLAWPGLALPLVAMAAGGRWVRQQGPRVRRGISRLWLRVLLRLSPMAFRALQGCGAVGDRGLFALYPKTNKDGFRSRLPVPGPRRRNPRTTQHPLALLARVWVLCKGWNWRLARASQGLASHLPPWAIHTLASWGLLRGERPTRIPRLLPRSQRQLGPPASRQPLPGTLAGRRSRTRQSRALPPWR

[6] = biological target: T3, Serine/threonine-protein kinase TAO2 (Homo sapiens); details: at 10 µM
[7] = biological target: T4, Serine/threonine-protein kinase TAO3 (Homo sapiens) (UniProt Q9H2K8); details: at 1 µM
T4 sequence (whole entry): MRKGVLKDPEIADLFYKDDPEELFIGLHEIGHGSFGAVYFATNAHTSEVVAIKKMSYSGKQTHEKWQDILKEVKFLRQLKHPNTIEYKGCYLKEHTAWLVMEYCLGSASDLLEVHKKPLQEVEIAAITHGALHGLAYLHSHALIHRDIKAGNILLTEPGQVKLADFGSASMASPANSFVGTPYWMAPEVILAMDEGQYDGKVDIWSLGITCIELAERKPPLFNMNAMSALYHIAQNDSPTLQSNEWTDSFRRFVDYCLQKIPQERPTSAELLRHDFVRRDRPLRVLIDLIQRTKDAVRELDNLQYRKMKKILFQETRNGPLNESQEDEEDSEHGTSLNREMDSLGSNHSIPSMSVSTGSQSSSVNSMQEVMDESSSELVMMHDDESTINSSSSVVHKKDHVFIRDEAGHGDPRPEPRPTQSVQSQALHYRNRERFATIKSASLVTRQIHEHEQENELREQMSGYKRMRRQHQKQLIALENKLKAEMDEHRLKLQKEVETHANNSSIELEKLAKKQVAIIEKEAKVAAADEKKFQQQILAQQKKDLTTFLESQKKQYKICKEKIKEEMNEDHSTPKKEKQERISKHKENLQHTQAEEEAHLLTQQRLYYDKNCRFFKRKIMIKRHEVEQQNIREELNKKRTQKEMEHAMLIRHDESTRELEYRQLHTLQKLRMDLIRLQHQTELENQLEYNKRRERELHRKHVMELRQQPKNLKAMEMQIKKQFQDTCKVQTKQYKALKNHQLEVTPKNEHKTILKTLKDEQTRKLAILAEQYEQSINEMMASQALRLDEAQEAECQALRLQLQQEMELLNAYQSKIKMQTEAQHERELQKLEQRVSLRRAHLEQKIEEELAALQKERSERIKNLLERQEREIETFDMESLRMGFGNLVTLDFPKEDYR

[8] = biological target: T4, Serine/threonine-protein kinase TAO3 (Homo sapiens); details: at 10 µM
[9] = biological target: T5, Serine/threonine-protein kinase TBK1 (Homo sapiens) (UniProt Q9UHD2); details: at 1 µM
T5 sequence (whole entry): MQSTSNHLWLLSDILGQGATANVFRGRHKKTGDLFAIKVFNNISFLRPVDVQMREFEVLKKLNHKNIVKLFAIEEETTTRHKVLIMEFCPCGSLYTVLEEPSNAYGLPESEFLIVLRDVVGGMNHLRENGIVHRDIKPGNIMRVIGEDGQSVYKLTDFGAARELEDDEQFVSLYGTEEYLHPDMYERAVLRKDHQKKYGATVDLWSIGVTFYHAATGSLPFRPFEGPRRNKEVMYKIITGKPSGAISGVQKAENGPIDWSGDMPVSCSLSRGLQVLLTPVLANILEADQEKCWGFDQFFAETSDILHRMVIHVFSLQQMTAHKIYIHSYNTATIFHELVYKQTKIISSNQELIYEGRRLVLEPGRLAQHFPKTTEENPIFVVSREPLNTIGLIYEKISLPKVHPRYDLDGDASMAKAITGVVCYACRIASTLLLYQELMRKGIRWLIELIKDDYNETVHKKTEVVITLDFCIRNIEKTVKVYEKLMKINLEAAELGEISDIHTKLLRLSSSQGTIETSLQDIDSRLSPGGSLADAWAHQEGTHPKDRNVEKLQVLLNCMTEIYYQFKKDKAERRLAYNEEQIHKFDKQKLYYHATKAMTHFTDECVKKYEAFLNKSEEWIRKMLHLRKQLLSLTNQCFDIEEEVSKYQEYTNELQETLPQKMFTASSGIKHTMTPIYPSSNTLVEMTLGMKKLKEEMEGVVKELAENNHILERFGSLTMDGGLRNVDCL

[10] = biological target: T5, Serine/threonine-protein kinase TBK1 (Homo sapiens); details: at 10 µM
[11] = biological target: T6, TGF-beta receptor type-1 (Homo sapiens) (UniProt P36897); details: at 1 µM
T6 sequence (whole entry): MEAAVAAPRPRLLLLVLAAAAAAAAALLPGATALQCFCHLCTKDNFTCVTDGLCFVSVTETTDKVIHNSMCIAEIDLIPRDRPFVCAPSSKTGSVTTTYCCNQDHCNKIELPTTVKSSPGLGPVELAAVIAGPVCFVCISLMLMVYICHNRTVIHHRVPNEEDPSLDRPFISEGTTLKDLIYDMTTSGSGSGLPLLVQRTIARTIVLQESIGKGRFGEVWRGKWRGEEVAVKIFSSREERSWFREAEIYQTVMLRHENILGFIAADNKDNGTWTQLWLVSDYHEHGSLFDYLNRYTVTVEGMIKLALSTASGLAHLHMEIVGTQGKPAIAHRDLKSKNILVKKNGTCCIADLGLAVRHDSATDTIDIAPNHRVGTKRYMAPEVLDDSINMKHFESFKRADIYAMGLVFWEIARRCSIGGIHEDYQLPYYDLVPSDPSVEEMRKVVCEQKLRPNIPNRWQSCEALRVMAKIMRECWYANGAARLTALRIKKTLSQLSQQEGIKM

[12] = biological target: T6, TGF-beta receptor type-1 (Homo sapiens); details: at 10 µM
[13] = biological target: Insulin-like growth factor 1 receptor (Homo sapiens) (UniProt P08069); details: at 10 µM
Sequence of Insulin-like growth factor 1 receptor (Homo sapiens) (P08069 31-736 limits assumed): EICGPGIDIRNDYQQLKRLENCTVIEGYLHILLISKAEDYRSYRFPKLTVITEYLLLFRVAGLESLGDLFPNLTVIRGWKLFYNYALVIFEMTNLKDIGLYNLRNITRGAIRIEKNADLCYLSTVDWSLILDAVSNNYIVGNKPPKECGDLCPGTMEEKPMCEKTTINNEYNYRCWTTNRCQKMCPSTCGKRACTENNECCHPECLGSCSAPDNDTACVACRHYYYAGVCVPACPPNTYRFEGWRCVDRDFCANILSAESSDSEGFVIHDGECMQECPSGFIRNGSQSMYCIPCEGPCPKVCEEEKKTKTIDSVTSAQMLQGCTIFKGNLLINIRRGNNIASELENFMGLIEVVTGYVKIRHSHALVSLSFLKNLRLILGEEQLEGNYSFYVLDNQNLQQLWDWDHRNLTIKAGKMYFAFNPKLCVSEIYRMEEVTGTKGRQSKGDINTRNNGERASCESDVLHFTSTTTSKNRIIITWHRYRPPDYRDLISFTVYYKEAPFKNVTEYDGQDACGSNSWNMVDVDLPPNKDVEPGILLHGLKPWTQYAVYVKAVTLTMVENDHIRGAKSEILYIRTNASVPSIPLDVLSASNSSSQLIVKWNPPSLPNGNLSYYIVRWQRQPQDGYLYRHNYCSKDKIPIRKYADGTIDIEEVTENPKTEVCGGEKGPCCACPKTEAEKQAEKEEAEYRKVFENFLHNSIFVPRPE
Sequence of Insulin-like growth factor 1 receptor (Homo sapiens) (P08069 741-1367 limits assumed): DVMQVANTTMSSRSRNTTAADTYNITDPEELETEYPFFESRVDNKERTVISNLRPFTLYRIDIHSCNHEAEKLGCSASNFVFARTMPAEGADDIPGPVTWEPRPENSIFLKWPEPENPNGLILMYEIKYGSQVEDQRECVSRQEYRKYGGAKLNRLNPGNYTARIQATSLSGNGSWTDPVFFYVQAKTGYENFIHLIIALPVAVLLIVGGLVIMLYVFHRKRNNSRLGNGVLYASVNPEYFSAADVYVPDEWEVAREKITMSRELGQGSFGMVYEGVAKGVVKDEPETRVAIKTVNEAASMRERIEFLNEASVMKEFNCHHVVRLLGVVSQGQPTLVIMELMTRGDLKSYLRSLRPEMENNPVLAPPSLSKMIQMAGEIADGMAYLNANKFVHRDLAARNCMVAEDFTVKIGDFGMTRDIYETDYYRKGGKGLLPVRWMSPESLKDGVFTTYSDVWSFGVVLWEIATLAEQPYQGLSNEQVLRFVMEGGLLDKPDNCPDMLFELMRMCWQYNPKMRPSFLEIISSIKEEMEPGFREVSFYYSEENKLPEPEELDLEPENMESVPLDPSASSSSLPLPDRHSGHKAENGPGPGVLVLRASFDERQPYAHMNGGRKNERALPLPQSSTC

[14] = biological target: T7, Inhibitor of nuclear factor kappa-B kinase subunit beta (Homo sapiens) (UniProt O14920); details: at 1 µM
T7 sequence (whole entry): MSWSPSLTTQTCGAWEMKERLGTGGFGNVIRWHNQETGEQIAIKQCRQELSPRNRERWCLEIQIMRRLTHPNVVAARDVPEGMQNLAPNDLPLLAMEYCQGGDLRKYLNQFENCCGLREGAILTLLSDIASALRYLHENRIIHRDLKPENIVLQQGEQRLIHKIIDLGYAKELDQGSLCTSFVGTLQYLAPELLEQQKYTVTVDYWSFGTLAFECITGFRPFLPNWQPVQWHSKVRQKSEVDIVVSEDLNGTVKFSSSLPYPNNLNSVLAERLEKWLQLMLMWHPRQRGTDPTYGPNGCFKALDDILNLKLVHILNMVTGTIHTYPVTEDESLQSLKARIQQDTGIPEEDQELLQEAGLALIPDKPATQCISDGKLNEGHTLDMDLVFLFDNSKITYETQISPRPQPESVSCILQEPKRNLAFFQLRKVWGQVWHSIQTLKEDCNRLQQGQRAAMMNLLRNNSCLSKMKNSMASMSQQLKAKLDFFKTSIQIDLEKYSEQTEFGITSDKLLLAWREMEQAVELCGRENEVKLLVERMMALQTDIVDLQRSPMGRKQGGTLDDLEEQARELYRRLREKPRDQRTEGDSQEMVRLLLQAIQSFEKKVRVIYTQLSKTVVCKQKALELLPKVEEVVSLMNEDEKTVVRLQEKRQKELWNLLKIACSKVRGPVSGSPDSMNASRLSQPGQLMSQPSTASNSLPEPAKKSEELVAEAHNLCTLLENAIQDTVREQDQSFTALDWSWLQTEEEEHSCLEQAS

[15] = biological target: T7, Inhibitor of nuclear factor kappa-B kinase subunit beta (Homo sapiens); details: at 10 µM

## O=c1cc(N2CCNCC2)oc2c(-c3ccccc3)cccc12
[1]
  residual activity: 92%
[2]
  residual activity: 95%
[3]
  residual activity: 83%
[4]
  residual activity: 85%
[5]
  residual activity: 105%
[6]
  residual activity: 96%
[7]
  residual activity: 98%
[8]
  residual activity: 92%
[9]
  residual activity: 72%
[10]
  residual activity: 54%
[11]
  residual activity: 91%
[12]
  residual activity: 85%
[13]
  residual activity: 97%
[14]
  residual activity: 99%
[15]
  residual activity: 82%
